Reference: PubChem BioAssay (EPA / NIEHS)
Calls of active or inactive are those of the source. The calls were made as follows: active = hit-call score of the fitted dose curve at least 0.9, where 1 is the maximum; inactive = score below 0.9.

How the values were obtained:
[1] = ATG_CRE_CIS: Attagene CIS-FACTORIAL HepG2 Assay for human cAMP Responsive Element (CRE) binding protein 3 (AID 2282926); details: HepG2 CRE cis-reporter, Attagene multiplexed mRNA; actives raise or lower the signal
Summary of the method: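 Multiplexed transcription-unit reporters transfected into HepG2; 24 h dosing; RT-PCR/capillary electrophoresis fluorescence read-out; bidirectional fit vs DMSO.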

[2] = target: CCAAT/enhancer-binding protein beta (Homo sapiens) (UniProt P17676); assay: ATG_C_EBP_CIS: Attagene CIS-FACTORIAL HepG2 Assay for human CCAAT/Enhancer Binding Protein (C/EBP) beta (AID 2282927); details: HepG2 Attagene cis-factorial transcription factor reporter; actives raise or lower the signal
CCAAT/enhancer-binding protein beta (Homo sapiens), sequence (P17676 whole entry, looked up): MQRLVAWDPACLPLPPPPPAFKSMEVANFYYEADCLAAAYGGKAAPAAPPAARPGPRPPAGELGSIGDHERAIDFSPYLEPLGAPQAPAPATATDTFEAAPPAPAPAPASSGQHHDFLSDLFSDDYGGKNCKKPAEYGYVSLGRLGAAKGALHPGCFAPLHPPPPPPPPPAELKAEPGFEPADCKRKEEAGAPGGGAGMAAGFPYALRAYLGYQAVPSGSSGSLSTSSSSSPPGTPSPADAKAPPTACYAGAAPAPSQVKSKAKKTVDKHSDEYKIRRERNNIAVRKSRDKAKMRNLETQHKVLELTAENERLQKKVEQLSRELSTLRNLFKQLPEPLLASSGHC
Summary of the method: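 HepG2 transiently transfected with multiplexed reporter units under cis-regulatory promoters reporting endogenous C/EBPb activity. After 24 h exposure, reporter mRNA assayed by RT-PCR, fluorescent labelling, HpaI digestion and capillary electrophoresis; bidirectional fitting versus DMSO.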

[3] = ATG_CMV_CIS: Attagene CIS-FACTORIAL HepG2 Assay for human CMV (Internal Marker) (AID 2282928); details: HepG2 CMV promoter reporter, transcription factor profiling; actives raise or lower the signal;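 also: endpoint acts as a background internal control marker rather than a target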
Summary of the method: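 Endogenous transcription factor activity read in HepG2 via transfected cis-promoter reporter units. After 24 h dosing, reporter mRNA measured by RT-PCR/capillary electrophoresis; gain or loss of signal fit relative to DMSO.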

[4] = ATG_DR4_LXR_CIS: Attagene CIS-FACTORIAL HepG2 Assay for human Liver X Receptor (LXR), DR4 submotif (AID 2282929); details: HepG2 Attagene DR4 cis-reporter, mRNA transcription; actives raise or lower the signal
Summary of the method: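 Measures endogenous transcription factor activity via a DR4-driven reporter transcript in human HepG2 cells. Compounds incubated 24 h; mRNA quantified by RT-PCR and capillary electrophoresis, analysed as gain or loss of signal versus DMSO.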

[5] = target: Aryl hydrocarbon receptor (Homo sapiens) (UniProt P35869); assay: ATG_Ahr_CIS: Attagene CIS-FACTORIAL HepG2 Assay for human Aryl Hydrocarbon Receptor (Ahr) (AID 2282930); details: HepG2 AhR cis-factorial reporter transcription; actives raise or lower the signal
Aryl hydrocarbon receptor (Homo sapiens), sequence (P35869 whole entry, looked up): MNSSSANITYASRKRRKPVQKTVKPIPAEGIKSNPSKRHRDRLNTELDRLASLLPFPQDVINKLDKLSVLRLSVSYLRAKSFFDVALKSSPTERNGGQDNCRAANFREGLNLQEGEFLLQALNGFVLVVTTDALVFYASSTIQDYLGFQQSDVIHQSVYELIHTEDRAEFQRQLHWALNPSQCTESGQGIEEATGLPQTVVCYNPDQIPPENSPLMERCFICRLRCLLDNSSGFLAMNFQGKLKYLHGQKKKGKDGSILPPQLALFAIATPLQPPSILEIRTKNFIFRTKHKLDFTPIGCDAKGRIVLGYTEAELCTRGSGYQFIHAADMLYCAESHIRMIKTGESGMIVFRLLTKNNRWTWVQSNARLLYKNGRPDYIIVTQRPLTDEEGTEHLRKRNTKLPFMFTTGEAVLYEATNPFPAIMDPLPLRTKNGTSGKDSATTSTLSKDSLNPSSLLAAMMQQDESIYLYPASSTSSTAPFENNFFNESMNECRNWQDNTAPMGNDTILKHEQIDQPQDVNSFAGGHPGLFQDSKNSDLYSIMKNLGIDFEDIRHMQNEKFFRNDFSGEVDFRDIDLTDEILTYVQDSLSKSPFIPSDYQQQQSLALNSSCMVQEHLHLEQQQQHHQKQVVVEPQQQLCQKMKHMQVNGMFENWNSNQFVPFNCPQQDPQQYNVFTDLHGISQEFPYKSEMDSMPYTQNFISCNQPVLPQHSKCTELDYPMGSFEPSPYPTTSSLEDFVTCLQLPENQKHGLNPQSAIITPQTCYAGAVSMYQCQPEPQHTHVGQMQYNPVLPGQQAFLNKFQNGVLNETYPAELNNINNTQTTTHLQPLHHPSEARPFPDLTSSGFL
Summary of the method: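 HepG2 cells transiently transfected with cis-element-driven multiplexed reporter units; endogenous AhR activity read as reporter mRNA 24 h after dosing, via RT-PCR, 6-FAM labelling, HpaI digestion and capillary electrophoresis. Bidirectional fit relative to DMSO.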

[6] = ATG_AP_1_CIS: Attagene CIS-FACTORIAL HepG2 Assay for human Activator Protein 1 (AP-1) (AID 2282931); details: HepG2 Attagene cis-factorial AP-1 reporter mRNA; actives raise or lower the signal
Summary of the method: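 Bidirectional concentration-response fitting against DMSO controls. Underlying signal: reporter mRNA from cis-promoter constructs in transiently transfected HepG2, measured after 24 h by RT-PCR and capillary electrophoresis.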

[7] = ATG_AP_2_CIS: Attagene CIS-FACTORIAL HepG2 Assay for human Activator Protein 2 (AP-2) (AID 2282932); details: HepG2 AP-2 cis-reporter, Attagene transcription factor profiling; actives raise or lower the signal
Summary of the method: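 HepG2 cells transiently transfected with cis-element reporter units and exposed for 24 h. Reporter mRNA measured by RT-PCR, FAM labelling, HpaI digestion and capillary electrophoresis. Changes in either direction fitted relative to DMSO.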

[8] = ATG_BRE_CIS: Attagene CIS-FACTORIAL HepG2 Assay for human Bone Morphogenetic Protein (BMP) Response Element (BRE) (AID 2282933); details: HepG2 BMP response element reporter, Attagene transcription factor profiling; actives raise or lower the signal
Summary of the method: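 Multiplexed cis-reporter assay, HepG2, 24 h exposure. mRNA from reporter units quantified via RT-PCR/CE; DMSO baseline; bidirectional curve fit.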

[9] = target: Retinoic acid receptor alpha (Homo sapiens) (UniProt P10276); assay: ATG_DR5_RAR_CIS: Attagene CIS-FACTORIAL HepG2 Assay for human Retinoic Acid Receptor Alpha (RARE), DR5 submotif (AID 2282934); details: HepG2 Attagene cis-factorial RARE DR5 reporter, mRNA; actives raise or lower the signal;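 as to AC50: reporter responds to endogenous RAR alpha beta and gamma in HepG2 not RARA alone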
Retinoic acid receptor alpha (Homo sapiens), sequence (P10276 whole entry, looked up): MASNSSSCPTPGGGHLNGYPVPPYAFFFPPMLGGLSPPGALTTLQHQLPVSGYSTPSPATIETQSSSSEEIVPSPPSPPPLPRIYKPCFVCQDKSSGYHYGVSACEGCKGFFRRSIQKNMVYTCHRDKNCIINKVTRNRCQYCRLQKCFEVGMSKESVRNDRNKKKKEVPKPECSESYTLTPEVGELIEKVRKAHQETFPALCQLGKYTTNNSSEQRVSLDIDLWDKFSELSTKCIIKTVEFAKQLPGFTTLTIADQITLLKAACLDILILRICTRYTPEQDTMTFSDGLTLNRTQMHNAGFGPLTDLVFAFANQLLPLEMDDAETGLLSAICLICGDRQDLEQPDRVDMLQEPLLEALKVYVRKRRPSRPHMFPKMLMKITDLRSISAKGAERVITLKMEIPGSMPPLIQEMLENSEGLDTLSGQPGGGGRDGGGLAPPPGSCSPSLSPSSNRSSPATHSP
Summary of the method: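 HepG2 cells transiently transfected with multiplexed reporter units; DR5 cis-element drives reporter through endogenous transcription factors. After 24 h dosing, reporter mRNA quantified by RT-PCR, fluorescent labeling, HpaI digestion and capillary electrophoresis; bidirectional fitting versus DMSO.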

[10] = ATG_E_Box_CIS: Attagene CIS-FACTORIAL HepG2 Assay for human Enhancer Box (E-box) (AID 2282936); details: HepG2 E-box cis-reporter transcription, actives raise or lower the signal
Summary of the method: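 HepG2 cells transiently transfected with multiplexed cis-element reporter units, dosed 24 h; reporter mRNA quantified by RT-PCR, 6-FAM labelling, HpaI digestion and capillary electrophoresis. E-box (USF1) signal fitted bidirectionally vs DMSO.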

[11] = ATG_M_61_CIS: Attagene CIS-FACTORIAL HepG2 Assay for M61 Transcription Factor (Internal Marker) (AID 2282937); details: HepG2 Attagene CIS-FACTORIAL M61 internal marker reporter; actives raise or lower the signal
Summary of the method: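 Fluorescence from labelled cDNA fragments, separated by capillary electrophoresis, quantifies reporter induction. HepG2 cells bearing transiently transfected cis-promoter MRTUs were incubated with test chemical for 24 h; DMSO defined baseline for gain/loss fitting.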

[12] = ATG_EGR_CIS: Attagene CIS-FACTORIAL HepG2 Assay for human Early Growth Response 1 (EGR1) (AID 2282938); details: HepG2 Attagene CIS-FACTORIAL EGR reporter mRNA; actives raise or lower the signal
Summary of the method: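 Cell-based multiplex transcription assay: HepG2 carrying transfected cis-element reporter units, 24 h chemical treatment. Fluorescence from capillary electrophoresis of RT-PCR products gives mRNA levels; fitting is bidirectional relative to DMSO.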

[13] = ATG_M_19_CIS: Attagene CIS-FACTORIAL HepG2 Assay for M19 Transcription Factor (Internal Marker) (AID 2282939); details: HepG2 Attagene CIS-FACTORIAL M19 internal marker reporter; actives raise or lower the signal
Summary of the method: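 Signals come from fluorescence of labelled reporter-specific PCR fragments resolved by capillary electrophoresis, following 24 h treatment of HepG2 cells transfected with cis-promoter reporter units; activity was fitted in both directions relative to DMSO.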

[14] = ATG_Ets_CIS: Attagene CIS-FACTORIAL HepG2 Assay for human Erythroblast Transformation Specific (ETS) (AID 2282941); details: HepG2 ETS cis-reporter transcription, actives raise or lower the signal
Summary of the method: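 Steps: transfect HepG2 with multiple reporter units; treat compound 24 h; isolate RNA, DNase-treat, reverse-transcribe; PCR-amplify, label with 6-FAM, digest with HpaI; separate by capillary electrophoresis. Activity fitted both directions versus DMSO.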

[15] = target: Hepatocyte nuclear factor 3-beta (Homo sapiens) (UniProt Q9Y261); assay: ATG_FoxA2_CIS: Attagene CIS-FACTORIAL HepG2 Assay for human Forkhead box A2 (FOXA2) (AID 2282942); details: HepG2 cis-reporter transcription factor activity, 24 h; actives raise or lower the signal
Hepatocyte nuclear factor 3-beta (Homo sapiens), sequence (Q9Y261 whole entry, looked up): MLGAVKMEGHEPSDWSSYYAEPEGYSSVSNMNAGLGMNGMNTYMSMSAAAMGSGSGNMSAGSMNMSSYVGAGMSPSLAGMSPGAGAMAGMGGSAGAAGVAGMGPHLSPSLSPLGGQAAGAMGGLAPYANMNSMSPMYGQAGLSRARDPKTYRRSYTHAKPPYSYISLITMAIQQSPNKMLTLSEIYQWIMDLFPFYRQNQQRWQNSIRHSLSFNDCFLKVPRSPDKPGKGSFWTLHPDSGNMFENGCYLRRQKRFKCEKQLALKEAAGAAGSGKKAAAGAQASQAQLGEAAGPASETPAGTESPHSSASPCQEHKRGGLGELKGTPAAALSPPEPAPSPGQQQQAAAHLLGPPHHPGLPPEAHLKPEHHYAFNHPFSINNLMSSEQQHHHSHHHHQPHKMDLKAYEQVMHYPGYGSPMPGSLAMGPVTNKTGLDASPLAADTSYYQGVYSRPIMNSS
Summary of the method: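 In transiently transfected human HepG2 cells, promoter-driven reporter mRNA levels after 24 h chemical exposure are determined via RT-PCR with capillary electrophoresis. DMSO serves as baseline for bidirectional fitting.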

[16] = ATG_FoxO_CIS: Attagene CIS-FACTORIAL HepG2 Assay for human Forkhead box O (FoxO) (AID 2282943); details: HepG2 Attagene cis-reporter, FoxO element, mRNA; actives raise or lower the signal
Summary of the method: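 HepG2 cells transiently transfected with cis-element-driven reporter units report endogenous FoxO activity. After 24 h chemical exposure, reporter mRNA quantified by RT-PCR, fluorescent labeling, HpaI digestion and capillary electrophoresis; bidirectional fit versus DMSO.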

[17] = ATG_GATA_CIS: Attagene CIS-FACTORIAL HepG2 Assay for human GATA Binding Protein (AID 2282944); details: HepG2 GATA cis-element reporter, Attagene multiplex mRNA; actives raise or lower the signal
Summary of the method: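 After transfecting HepG2 cells with multiple cis-regulated reporter units, chemicals are dosed for 24 h; isolated RNA undergoes RT-PCR and fluorescent labeling before capillary electrophoresis, with activity expressed against DMSO.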

[18] = ATG_GLI_CIS: Attagene CIS-FACTORIAL HepG2 Assay for human Zinc Finger Protein GLI1 (AID 2282945); details: HepG2, Attagene cis-factorial reporter mRNA, GLI element; actives raise or lower the signal
Summary of the method: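 Transiently transfected HepG2 cells report endogenous transcription factor activity via cis-element-driven reporter units. After 24 h compound exposure, reporter mRNA was measured by RT-PCR with capillary electrophoresis; bidirectional fitting against DMSO baseline.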

[19] = target: Transcription factor E2F1 (Homo sapiens) (UniProt Q01094); assay: ATG_E2F_CIS: Attagene CIS-FACTORIAL HepG2 Assay for human E2F Transcription Factor 1 (AID 2282935); details: HepG2 Attagene cis-reporter, E2F reporter RNA transcripts; actives raise or lower the signal
Transcription factor E2F1 (Homo sapiens), sequence (Q01094 whole entry, looked up): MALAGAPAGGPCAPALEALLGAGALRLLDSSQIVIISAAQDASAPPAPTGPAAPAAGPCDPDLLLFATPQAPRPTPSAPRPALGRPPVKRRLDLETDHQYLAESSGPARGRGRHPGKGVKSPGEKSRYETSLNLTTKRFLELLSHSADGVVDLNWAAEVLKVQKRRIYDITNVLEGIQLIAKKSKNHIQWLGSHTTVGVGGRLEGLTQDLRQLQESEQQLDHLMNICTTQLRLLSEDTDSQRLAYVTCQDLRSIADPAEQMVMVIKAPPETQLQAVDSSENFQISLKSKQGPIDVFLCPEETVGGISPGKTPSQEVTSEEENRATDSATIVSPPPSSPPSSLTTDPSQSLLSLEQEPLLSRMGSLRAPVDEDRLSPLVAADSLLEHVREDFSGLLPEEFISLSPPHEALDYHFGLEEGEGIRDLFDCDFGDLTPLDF
Summary of the method: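 Endogenous E2F1 activity read through cis-promoter reporter units transfected into HepG2. After 24 h compound treatment, reporter mRNA measured by RT-PCR, HpaI digestion and capillary electrophoresis. Bidirectional fit versus DMSO.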

[20] = ATG_ERE_CIS: Attagene CIS-FACTORIAL HepG2 Assay for Estrogen Response Element (ERE) (AID 2282940); details: HepG2 ERE cis-reporter, Attagene RNA transcript; actives raise or lower the signal
Summary of the method: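 Fluorescence of capillary-separated, FAM-labelled reporter cDNA fragments indicates reporter mRNA levels in HepG2 cells exposed to chemicals for 24 h. Transient transfection with cis-regulated units; data fitted in both directions against DMSO.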

Measured: AC50

C=CC(=O)OCCC#N
active: [3] 100 µM | [4] 40.5 µM | [7] 21.6 µM | [8] 26.7 µM | [12] 82.6 µM | [14] 35.9 µM | [16] 100 µM | [18] 145 µM
inactive: [1] | [2] | [5] | [6] | [9] | [10] | [11] | [13] | [15] | [17]

CCCC[P+](CCCC)(CCCC)CCCC
inactive: [1] | [2] | [3] | [4] | [5] | [6] | [7] | [8] | [9] | [19] | [10] | [13] | [14] | [16] | [17] | [18]

Nc1c(Cl)cc(Cl)cc1[N+](=O)[O-]
active: [3] 69.1 µM | [10] 92 µM
inactive: [1] | [2] | [4] | [5] | [6] | [7] | [8] | [9] | [11] | [12] | [13] | [20] | [14] | [16] | [17] | [18]

C1CCOC1
inactive: [1] | [2] | [3] | [4] | [5] | [6] | [7] | [8] | [9] | [19] | [11] | [12] | [14] | [15] | [16] | [17] | [18]

CCOC(=O)C1OC1c1ccccc1 (centres undefined)
inactive: [1] | [2] | [7] | [8] | [11] | [12] | [13] | [14] | [15] | [16] | [17] | [18]
active: [3] 38.6 µM | [4] 37.6 µM | [5] 11.5 µM | [6] 43.6 µM | [9] 49.9 µM | [10] 57 µM

CC(=O)NCCO
inactive: [1] | [2] | [3] | [4] | [5] | [6] | [7] | [8] | [9] | [19] | [11] | [12] | [13] | [14] | [15] | [16] | [17] | [18]

Cc1occc(=O)c1OC(=O)C(C)C
inactive: [1] | [2] | [3] | [4] | [5] | [6] | [7] | [8] | [9] | [19] | [11] | [12] | [14] | [15] | [16] | [17] | [18]

CC(C)(C)OC(=O)c1ccc(O)cc1
inactive: [1] | [2] | [3] | [4] | [5] | [7] | [8] | [9] | [19] | [10] | [13] | [14] | [15] | [16] | [17] | [18]
active: [6] 70.1 µM
